A selection: hits, their analogues and other compounds. The true share with any hit is near 10%.
PNC inhibitor = blocks assembly of the perinucleolar compartment | PC3M PTB-GFP, PNC prevalence imaging, 16 h; hits give low values | activity change (PNC), negative = inhibition, % at 10 µM | actives 3.1% (n = 140,000);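 active = readout at or below -70, meaning at least 70% loss of cells showing the perinucleolar compartment, a nuclear body marking cancer cells; inconclusive = readout between -30 and a set limit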;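 note: plate controls were DMSO wells for no effect and camptothecin positive control wells for full effect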
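Read-out is percentage of cells bearing a perinucleolar compartment, from automated 20x imaging of fixed, Hoechst-stained PC3M PTB-GFP cells. Cells were seeded 4 h, then exposed 16 h to compound (23 nl of library stock) in duplicate plates.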
Lamin A splicing = modulators of lamin A splicing; actives 0.01% (n = 200,000); HeLa LMNA splicing GFP/RFP minigene ratio, 48 h; Potency, µM (titrated, usually from 46.1 µM), inactives show top-dose ratio change, negative = inhibition, hits mostly inhibitors; active = well fitted inhibition curve with a large enough effect in the signal ratio, with a control signal flat, not every such curve was filed as active; inconclusive = small, poorly fitted or top-dose-only effect, or effect the other way, or a change in a side signal; the % refers to the signal ratio; note: potency is the fitted concentration of half-maximal effect
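S3 HeLa cells stably expressing lamin A-EGFP splicing minigene plus DsRed2, 600 cells/well, 48 h compound exposure at 37C. Laser-scanning cytometry; analysed as GFP (500-530 nm)/RFP (575-640 nm) total intensity ratio; 0.5% DMSO vehicle.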
12-hLO inh = 12-hLO (ALOX12) enzyme inhibition. P18054. purified 12-hLO, xylenol orange hydroperoxide absorbance. Potency, µM (titrated, usually from 57.1 µM), inactives show at the highest dose activity change, negative = inhibition, usual class: inhibitors. actives 0.12% (n = 150,000). AID 1452; active = well fitted inhibition curve with a large enough effect; inconclusive = small, poorly fitted or top-dose-only effect; note: potency is the fitted concentration of half-maximal effect; nearly all actives have a fitted effect of over 55% in size
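Hydroperoxide formation by human 12-lipoxygenase from 40 uM arachidonic acid was followed colorimetrically via ferric-xylenol orange complex, using the 573/405 nm absorbance ratio. Enzyme concentration was 150 nM, with 30 min reaction at room temperature.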
ALDH1A1 block = inhibitors of human aldehyde dehydrogenase 1A1. Purified ALDH1A1, NADH fluorescence, propionaldehyde substrate. Potency, µM (series often up to 75.3 µM), for inactives: top-dose activity, negative = inhibition, actives largely listed as inhibitors. P00352. actives 7.3% (n = 220,000);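 note: potency is the fitted concentration of half-maximal effect; plate controls were no enzyme wells and a reference inhibitor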
Target sequence (P00352 whole entry, looked up): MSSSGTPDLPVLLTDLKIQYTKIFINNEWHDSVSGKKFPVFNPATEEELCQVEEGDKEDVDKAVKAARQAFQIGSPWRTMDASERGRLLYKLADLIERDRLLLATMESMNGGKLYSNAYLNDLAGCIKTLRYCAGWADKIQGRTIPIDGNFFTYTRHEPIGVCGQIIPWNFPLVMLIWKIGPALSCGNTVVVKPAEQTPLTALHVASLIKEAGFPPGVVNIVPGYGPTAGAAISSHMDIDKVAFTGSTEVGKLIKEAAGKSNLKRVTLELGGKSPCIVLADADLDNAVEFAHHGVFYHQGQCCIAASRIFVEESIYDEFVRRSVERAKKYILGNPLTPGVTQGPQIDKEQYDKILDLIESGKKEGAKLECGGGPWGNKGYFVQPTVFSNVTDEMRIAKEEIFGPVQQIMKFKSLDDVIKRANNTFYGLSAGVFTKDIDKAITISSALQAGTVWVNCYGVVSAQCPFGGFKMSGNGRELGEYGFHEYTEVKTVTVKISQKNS
HPGD inh = inhibitors of human 15-hydroxyprostaglandin dehydrogenase (HPGD). actives 4.3% (n = 150,000). P15428. Potency, µM, for the others: at the highest dose activity change, negative = inhibition, hits mostly inhibitors. purified HPGD, NADH fluorescence kinetic, PGE2 substrate. AID 894; note: potency is the fitted concentration of half-maximal effect
Target sequence (P15428 whole entry, looked up): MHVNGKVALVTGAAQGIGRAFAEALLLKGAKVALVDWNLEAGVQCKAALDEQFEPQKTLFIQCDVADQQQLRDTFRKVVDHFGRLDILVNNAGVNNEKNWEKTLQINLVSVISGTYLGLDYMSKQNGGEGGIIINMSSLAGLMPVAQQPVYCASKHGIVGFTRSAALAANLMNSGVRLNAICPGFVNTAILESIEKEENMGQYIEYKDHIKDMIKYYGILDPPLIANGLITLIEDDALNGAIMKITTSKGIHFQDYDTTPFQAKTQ
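NADH formation kinetics: reaction with 30 uM PGE2 and 1 mM NAD+ (final), 20 nM enzyme, Tris-HCl pH 8 with Tween 20, after 15 min compound preincubation at room temperature. Fluorescence change, last versus first of five reads.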
The depositor's hits bear a star; ? = inconclusive; . = not tested or not shown; [ ] = another dose, or the depositor's remark. Unless noted, calls come from the whole dose curve; as a rule, active = well fitted inhibition curve with a large enough effect (not every such curve was filed as active); inconclusive = small, poorly fitted or top-dose-only effect, or another doubt; inactive = no such curve, though single readings can be large or run the other way. Unless noted, % is set by controls: 0 for no effect and ±100 for the full control effect.

SMILES	PNC inhibitor	Lamin A splicing	12-hLO inh	ALDH1A1 block	HPGD inh
COc1ccc(N2C(=O)C(Cl)=C(NCc3ccccc3)C2=O)cc1	22.1	7.8%	-9.6%	-8.1%	-29.8%
COc1ccc(OC2C(=O)N(Cc3ccc(F)cc3)C2c2ccc(OC)c(OC)c2)cc1 (stereo unspecified)	33.5	-11.4%	2.7%	?	-3.0%
CC(C)Oc1cccc(C(=O)C2CCCN(Cc3cnn(C(C)C)c3)C2)c1 (stereo unspecified)	.	-8.8%[46 µM]	.	10µM*	.
COC(=O)c1sccc1NC(=O)COc1ccc(F)cc1Cl	.	-0.2%[46 µM]	.	8.9%	.
COc1ccc(-c2nc3sc(CCNC(=O)c4cccc(C(F)(F)F)c4)c(C)n3n2)cc1	.	4.0%[46 µM]	.	.	.
CCOC(=O)NCC(C#CCN(CC)CC)N(CC)CC (stereo unspecified)	-92.8*	-4.4%	-1.1%	0.2%	-0.5%
O=c1cc(CO)oc(C(Nc2ccccn2)c2cccc(F)c2)c1O (stereo unspecified)	-8.9	?	?	31.6µM*	-14.4%
CC(C)CCn1c(O)c(N=NC(=O)Cn2ccc(C(F)(F)F)n2)c2ccccc21	13.2	-6.5%	0.6%	-0.7%	-5.5%
CN(C)c1ccc(CNC(=O)c2ccc(CNc3c(N4CCCCC4)c(=O)c3=O)cc2)cc1	-0.8	-7.6%	-0.2%	28.2µM*	22.4µM*
Cc1ccc(OCC(=O)NCc2ccco2)cc1C	?	5.3%	-9.5%	?	20µM*
CCOC(=O)N1CCC(NC(=O)Cn2nc(Cc3ccncc3)c3ccccc3c2=O)CC1	-105.7*	4.3%	11.5%	2.1%	-4.9%
Cc1cc(C)nc(/N=C(\N)C2=C(O)CC(C)(C)CC2=O)n1	-13.6	6.0%	-3.4%	3.16µM*	-5.3%
CCOC(=O)C1=C(C)C(c2ccc(OC)cc2)NC(=O)N1 (stereo unspecified)	.	2.6%[46 µM]	.	3.1%	.
CC(C)(C)OC(=O)N1CCC[C@H]1c1nnc(SCc2ccc(Cl)cc2Cl)o1	33.8	?	-14.8%	2.6%	-11.9%
COCCN=c1scc(-c2ccco2)n1/N=C/c1ccc(O)c(O)c1O	.	-1.9%[46 µM]	.	8.91µM*	.
C=CCOc1c(OC)cc(Cl)cc1C1NC(=O)NC(C)=C1C(C)=O (stereo unspecified)	9.5	?	-9.0%	10.3%	-3.9%
COc1ccc(-c2nn(CCC(=O)O)cc2/C=C2\SC(N)=NC2=O)cc1	34.6	-17.1%	2.7%	4.2%	11.2µM*
CC(=O)N[C@H](c1ccccc1)[C@@]1(C)C[C@@H]1[C@@H](C)C(=O)Nc1ccc2ccccc2c1	.	.	-1.4%	?	-6.3%
CCn1cc(S(=O)(=O)c2cccc(Cl)c2)c(=O)c2cc(F)c(N3CCN(C)CC3)cc21	.	-27.0%[46 µM]	.	.	.
O=C(NC(=S)Nc1ccc(S(=O)(=O)Nc2nccs2)cc1)c1ccc(F)cc1	-3.4	-7.5%	-23.5%	17.8µM*	-23.4%
COc1ccc(N(CC(=O)NCc2ccco2)S(C)(=O)=O)cc1	-4.6	2.0%	-1.8%	2.0%	-6.7%
C[C@@H](C(=O)Nc1ccc2ccccc2c1)[C@H]1C[C@]1(C)[C@H](NC(=O)c1cccnc1)c1ccccc1	47.7	?	-6.4%	11.2µM*	-5.1%
Cc1cc(NC(=S)Nc2cccc3ccccc23)n[nH]1	.	.	.	6.31µM*	.
CC(=O)N/N=C(\C)CC(=O)Nc1cccc2c1CCCC2	.	-6.6%[46 µM]	.	-2.2%	.
Cc1ccc(S(=O)(=O)N2c3ccccc3OCC2C(C)(C)C)cc1 (stereo unspecified)	-100.0*	?	2.9%	10.1%	-10.2%
SMILES	PNC inhibitor	Lamin A splicing	12-hLO inh	ALDH1A1 block	HPGD inh
O=C1CC(=O)Nc2cc(S(=O)(=O)Nc3cccc(Br)c3)ccc2N1	.	-5.8%[46 µM]	.	.	.
Cc1ccsc1C(=O)Nc1ccc(F)c([N+](=O)[O-])c1	-81.0*	?	0.4%	-2.5%	-17.6%
Cc1cccc(CCNC(=O)c2cnc3c(C)cccn3c2=O)c1	.	0.9%[46 µM]	.	.	.
N#CCc1c(C#N)c(N)nc(N2CCN(C=O)CC2)c1C#N	.	-10.5%[46 µM]	.	7.08µM*	.
C=CCNC1=C(Cl)C(=O)N(c2ccccc2Cl)C1=O	18.2	-0.3%	-13.8%	25.1µM*	-16.6%
COc1ccc(-n2c(SCC(=O)NCCC(C)C)nc3ccsc3c2=O)cc1	-16.3	?	-6.7%	20µM*	?
O=c1oc2c3c4c(cc2s1)CCCN4CCC3	7.6	8.0%	-11.2%	25.1µM*	22.4µM*
COc1ccc(CSC2=CS(=O)(=O)c3ccccc3N2)cc1	.	?	.	5.9%	.
CC(C)c1ccc(C(=O)CC2(O)C(=O)N(CN3CCOCC3)c3ccccc32)cc1 (stereo unspecified)	33.6	4.0%	-2.7%	?	-9.5%
O=C(C[n+]1cnn(CC(=O)c2ccc(Cl)cc2Cl)c1)c1ccc([N+](=O)[O-])cc1	-14.8	2.5%	3.3%	20µM*	-0.1%
COc1cccc(OC)c1C(=O)Nc1cccnc1	.	6.6%[46 µM]	.	3.4%	.
[O-]/[N+](=C\c1cccc(Br)c1)c1ccccc1	.	.	.	0.316µM*	.
O=[N+]([O-])c1ccc(N2CCCCC2)nc1N1CCCCC1	.	.	.	0.316µM*	.
Cc1ccc(C2OCC3(CO)COC(c4ccc(C)cc4)N23)cc1 (stereo unspecified)	-1.3	?	?	4.47µM*	-10.6%
COc1cc(OC)c(NC(=O)c2c(C)oc3ncnc(N4CCCCC4)c23)cc1Cl	.	-3.1%[46 µM]	.	.	.
CCOC(=O)c1c(C)n(-c2ccc(C)cc2)c2c(CC(C)=O)c(Br)c(OC)c(O)c12	35.2	9.1%	-0.3%	7.3%	-4.1%
COc1cc(/C=C/C(=O)Nc2cc(S(=O)(=O)N3CCOCC3)ccc2N2CCCC2)cc(OC)c1OC	.	-7.0%[46 µM]	.	11.2µM*	.
CCOc1ccc(CCNC(=O)c2cnc3sc(N4CCOCC4)nn3c2=O)cc1	.	0.9%[46 µM]	.	.	.
COC(=O)CCC(=O)NC(=S)Nc1sc(C)c(C)c1C(N)=O	-123.8*	11.3%	1.0%	?	-29.5%
CC(C(=O)Oc1ccc2c(c1)OCO2)N1C(=O)c2ccccc2C1=O (stereo unspecified)	23.3	?	6.0%	-5.0%	-12.6%
NC(=O)CC[C@H](NC(=O)c1ccc(F)cc1)C(=O)OCC(=O)Nc1ccc(N2CCOCC2)cc1	-11.4	-10.6%	0.4%	11.2µM*	-5.8%
CC1CCN(CC2CCN(C(=O)NCc3ccccc3)CC2)CC1	.	-1.1%[46 µM]	.	.	.
c1ccc(-n2nnnc2SCc2cn3ccccc3n2)cc1	34.0	-8.4%	5.7%	3.98µM*	-7.0%
Cc1ccc(NNC2CC(=O)N(c3cccc(Cl)c3)C2=O)cc1 (stereo unspecified)	.	?	.	25.1µM*	.
C[C@H](O)Cn1cnc2c1c(=O)n(C)c(=O)n2C	.	-4.2%	5.3%[25.6 µM]	7.0%[20.9 µM]	-5.3%
S=c1[nH]c(-c2ccccc2)cs1	.	.	.	3.55µM*	.
